For 40 compounds, outcome and AC50 results are on record in PubChem BioAssay (EPA / NIEHS).

The AC50 is the concentration at which the activity in the assay is half-maximal.

Records with an inconclusive call do not appear. Activity calls are given as the source filed them. The calls were made as follows: active = hit-call score of the fitted dose curve at least 0.9, where 1 is the maximum; inconclusive = response in the unintended direction; inactive = score below 0.9.

This test is described as follows: ATG_M_32_TRANS: Attagene TRANS-FACTORIAL HepG2 Assay for M32 Transcription Factor (Internal Marker) (AID 2282984). To be noted: HepG2 Attagene TRANS M32 internal marker reporter. The procedure:
ATG_TRANS is a cell-based, multiplexed-readout assay that uses HepG2, a human liver cell line, with measurements taken at 24 hours after chemical dosing in a 24-well plate.ATG_M_32_TRANS is one of 30 assay component(s) measured or calculated from the ATG_TRANS assay. It is designed to make measurements of mRNA induction, a form of inducible reporter, as detected with fluorescence intensity signals by Reverse transcription polymerase chain reaction (RT-PCR) and Capillary electrophoresis technology.Data from the assay component ATG_M_32_TRANS was analyzed into 1 assay endpoint. This assay endpoint, ATG_M_32_TRANS, was analyzed in the positive analysis fitting direction relative to DMSO as the negative control and baseline of activity. Using a type of inducible reporter, measures of mRNA for gain-of-signal activity can be used to understand the background control at the transcription factor-level as they relate to the gene . Furthermore, this assay endpoint can be referred to as a secondary readout, because this assay has produced multiple assay endpoints where this one serves a background control function. To generalize the intended target to other relatable targets, this assay endpoint is annotated to the background measurement intended target family, where the subfamily is internal marker.
Human liver HepG2 cells are transiently transfected with multiple reporter transcription units (MRTUs) in 6-well plates using FuGene 6 reagent (Roche; 3 ml FuGene/1 mg DNA). The MRTU constructs are regulated by a cis-regulating element (promoter). […] A major difference between the CIS and TRANS system is that in CIS activities of endogenous TFs are measured, whereas the TRANS assay evaluates changes in activities of exogenous, chimeric NR-Gal4 proteins. […] At the end of 24 hour incubation, total RNA was isolated using TriZol reagent (Invitrogen). The isolated RNA is then reverse-transcribed using oligo(dT) primer and Mo-MLV reverse transcriptase (Invitrogen) with DNAse I (Ambion) treatment for 30 min. The one-tenth of the produced cDNA was amplified by PCR using Taq DNA polymerase (Invitrogen) and two reporter sequence-specific primers. The PCR products were fluorescently labeled by primer extension with 6-arboxyfluorescein (6-FAM) 5'-labeled reporter sequence-specific primer (2 min at 95 C, 20 s at 68 C and 10 min at 72 C) and these products were digested with 5U of HpaI (New England Biolabs) for 2h at 37 C. The fragments were purified using Qiaquick PCR columns (Qiagen), analyzed on an ABI 3130xL genetic analyzer (Applied Biosystems) with peak positions identified by using a set of X-rhodamine (ROX)-labeled MapMarker1000 molecular weight standards (BioVentures). The raw capillary electrophoresis data was processed using Attagraph software (Attagene).
On to `CC(C)n1c(/C=C/[C@@H](O)C[C@@H](O)CC(=O)O)c(-c2ccc(F)cc2)c2ccccc21`, for which the call was inactive.
In the case of `CCCCCCCCCCCCCCCCCC[N+](C)(C)C`, the concentration at half-maximal activity (AC50) is 16.2 µM (active).
Take `CC1=CCCC(C)(C)C12CCC(C)O2` (stereo not given): the call was inactive.
Take `CC(=O)c1nccs1`: the result was inactive.
The same measure, in the same setting: for `CCCCCCCCCC/C=C/C1CC(=O)OC1=O` (stereo not given) the value was “inactive”; for `CCC(C)=NO`, “inactive”.
Same read-out and setting: the value for `NC(=O)c1ccc([N+](=O)[O-])cc1Cl` was “inactive”; that for `CC(C)=CCOC(=O)c1ccccc1` was “inactive”.
The same measure, in the same setting: the value for `CCCCCCC1CCCC(=O)O1` (stereo not given) was “inactive”; that for `CC=CC(=O)O` was “inactive”; that for `Oc1ccc(Cl)cc1C1CCCC1` was “inactive”.
Take `Cc1ccccc1S(N)(=O)=O`: the outcome was inactive.
As to `CCC(C)NC(N)=O` (stereo not given), the outcome was inactive.
Same read-out and setting: for `CCCC(=O)OC/C=C(\C)CCC=C(C)C` the value was “inactive”.
Same read-out and setting: for `CCCCCCCCCCCCCC` the value was “inactive”.
Same read-out and setting: for `CN(C)Cc1cc(C(C)(C)C)c(O)c(C(C)(C)C)c1` the value was “inactive”; for `F[B-](F)(F)F`, “inactive”; for `Cc1ccnc(N)c1`, “inactive”.
As for `C1=CCC=C1`, the compound was called inactive.
On the same count and under the same terms, for `N#CCN(CC#N)CCN(CC#N)CC#N` the value was “inactive”.
On the same count and under the same terms, the value for `Clc1ccccn1` was “inactive”; that for `O=C(C(=O)c1ccccc1)c1ccccc1` was “inactive”; that for `Cc1cc(C)c(S(=O)(=O)O)cc1N=Nc1cc(S(=O)(=O)O)c2ccccc2c1O` was “inactive”.
For the compound `CCC(=O)OCc1ccc(OC)cc1`, the call was inactive.
`CCCCCCC(O)CCCCCCCCCCC(=O)OC` (stereo not given): the call was inactive.
Turning to `CNC(=C[N+](=O)[O-])NCCSCc1csc(CN(C)C)n1`, the call was inactive.
Same read-out and setting: the value for `O=C(O)c1ccccc1C(=O)O` was “inactive”; that for `CN(C)N=Nc1ccccc1` was “inactive”.
The same measure, in the same setting: the value for `O=C1CCCCCCCCCCCCCC1` was “inactive”; that for `CN1CCCC1` was “inactive”.
On the same count and under the same terms, the value for `O=C(O)c1nc(Cl)c(Cl)c(Cl)c1Cl` was “inactive”; that for `CN(C)CCC(c1ccc(Cl)cc1)c1ccccn1` (stereo not given) was “inactive”; that for `O=C(CC(C(=O)OC1CCCCC1)S(=O)(=O)O)OC1CCCCC1` (stereo not given) was “inactive”.
Take `CC/C=C\CC/C=C/C(OCC)OCC`: the compound was called inactive.
On to `COc1cccc(OC)c1C(=O)O`, for which the result was inactive.
On the same count and under the same terms, the value for `O=C(O)Cc1c[nH]c2ccccc12` was “inactive”.
Same read-out and setting: the value for `COC(=O)[C@]1(C)CCC[C@@]2(C)[C@H]1CC=C1C=C(C(C)C)CC[C@@H]12` was “inactive”; that for `Brc1ccc(Oc2ccc(Br)cc2)cc1` was “inactive”; that for `Sc1nc2ccccc2s1` was “inactive”.
On the same count and under the same terms, the value for `CC[N+](CC)(CC(=O)Nc1c(C)cccc1C)Cc1ccccc1` was “inactive”.
